Screening data from PubChem.
G9a inh: qHTS Assay for Inhibitors of Histone Lysine Methyltransferase G9a; 350,000 tested, 8.8% active; G9a H3K9 monomethylation, AlphaScreen, 2 h; Histone-lysine N-methyltransferase EHMT2 (Homo sapiens), Q96KQ7; Potency, µM (highest dose often 102 µM), for the others: at the highest dose activity, negative = inhibition, hits mostly inhibitors; AID 504332, 2011; further: on the % scale 0 is the no-effect control and ±100 the full control effect; nearly all actives have a fitted effect of over 75% in size
Target sequence (Q96KQ7 913-1193 limits assumed): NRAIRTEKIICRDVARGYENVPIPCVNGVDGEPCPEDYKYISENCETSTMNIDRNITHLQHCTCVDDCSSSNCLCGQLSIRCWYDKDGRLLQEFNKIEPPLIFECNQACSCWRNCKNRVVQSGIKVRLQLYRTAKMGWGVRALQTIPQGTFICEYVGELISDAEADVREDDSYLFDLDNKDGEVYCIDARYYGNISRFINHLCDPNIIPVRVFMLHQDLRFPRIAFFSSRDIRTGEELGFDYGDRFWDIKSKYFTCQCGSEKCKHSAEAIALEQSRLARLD
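Chemiluminescent proximity detection of H3K9 monomethylation, read after 10 min bead incubation in the dark. Reaction: 20 nM G9a, 500 nM biotin-H3K9 peptide, 20 uM SAM cofactor, 2 h, room temperature, following 15 min enzyme-compound preincubation.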
Sfp PPTase inh: qHTS Assay for Inhibitors of Bacillus subtilis Sfp phosphopantetheinyl transferase (PPTase); AID 1490, 2009; Potency, µM, without a hit: largest response in the series, negative = inhibition, actives largely listed as inhibitors; 310,000 tested, 3.5% active; Biochemical Sfp PPTase activity, qHTS;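 further: the enzyme is Sfp with the accession as filed and its product quenches rhodamine fluorescence; 0% = enzyme reaction without inhibitor and -100% = no enzyme wells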
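Step 1, compound plus 15 nM Sfp-PPTase, 15 min, room temperature. Step 2, add rhodamine-CoA (5 uM) and BHQ-2-YbbR (12.5 uM). Step 3, read 525/598 nm fluorescence at 0 and 30 min.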
BAZ2B inh: qHTS Assay for Inhibitors of BAZ2B; Potency, µM (highest dose often 114 µM), for inactives: top-dose activity change, negative = inhibition, most hits filed as inhibitors; Bromodomain adjacent to zinc finger domain protein 2B (Homo sapiens), Q9UIF8; AID 504333, 2011; 360,000 tested, 4.4% active; AlphaScreen BAZ2B-H3K14Ac peptide displacement; further: on the % scale 0 is the no-effect control and ±100 the full control effect; nearly all actives have a fitted effect of over 60% in size
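BAZ2B (50 nM) with biotin-H3(5-23)K14Ac peptide (50 nM) in PBS pH 7.4, 0.01% Tween-20, preformed 30 min, then compound 30 min at room temperature; top concentration 110uM. AlphaScreen streptavidin donor/nickel chelate acceptor beads (10 ug/mL final), 20 min dark, signal read.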
JMJD2A Tudor: qHTS Assay for Inhibitors of JMJD2A-Tudor Domain; Potency, µM (highest dose often 114 µM), without a hit: at the top dose activity change, negative = inhibition, most hits filed as inhibitors; Lysine-specific demethylase 4A (Homo sapiens), O75164; 390,000 tested, 4.4% active; AlphaScreen JMJD2A-Tudor / H3K4me3 peptide binding; further: on the % scale 0 is the no-effect control and ±100 the full control effect; nearly all actives have a fitted effect of over 50% in size
HP1b chromo inh: HTS for Inhibitors of HP1-beta Chromodomain Interactions with Methylated Histone Tails | AlphaScreen HP1-beta / biotin-H3K9me3 peptide binding | Potency, µM (series often up to 114 µM), for the others: at the highest dose activity change, negative = inhibition, usual class: inhibitors | 390,000 tested, 0.56% active | AID 540317, 2011; further: nearly all actives have a fitted effect of over 70% in size
Target sequence (P83916 whole entry, looked up): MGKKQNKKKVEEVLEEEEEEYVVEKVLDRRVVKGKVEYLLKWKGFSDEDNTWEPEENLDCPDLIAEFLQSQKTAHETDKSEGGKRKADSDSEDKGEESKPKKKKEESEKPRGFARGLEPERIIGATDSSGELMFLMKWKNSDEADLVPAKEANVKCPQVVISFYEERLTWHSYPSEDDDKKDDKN
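HP1-beta protein (50 nM final) preincubated 30 min at room temperature with biotinylated H3(1-18)K9me3 peptide (50 nM) in PBS pH 7.4, 0.01% Tween-20, then compound added for 30 min. AlphaScreen streptavidin donor/nickel chelate acceptor beads (10 ug/mL final), 30 min dark, luminescence read.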
Numbers without * were called inactive; [ ] = dose if it differs, or a comment. Most compounds without a hit are left out; they make up all but 12% or so of the library. The call rests on the fitted dose curve; in most records, active means well fitted curve in the direction sought with a large enough effect; inconclusive means small, poorly fitted or top-dose-only effect, or another doubt; inactive means no such curve, though single readings can be large; an effect the other way counts as inactive or inconclusive. Potency means the concentration at half of the fitted maximal effect.

Screening CCOC(=O)c1cccc(Nc2cc(-c3ccccc3)ncn2)c1 returned G9a inh 15.8µM*, BAZ2B inh 50.1µM*, JMJD2A Tudor -0.7% and HP1b chromo inh inconclusive.
`CS(=O)(=O)Nc1cccc(-c2ccc3ncnc(N4CCOCC4)c3c2)c1` gave G9a inh 7.0%[0.501 µM] and Sfp PPTase inh 18.1%.
CN1CCc2c1nc1ccccc1c2NC(=O)CN1CCCC1 was read as Sfp PPTase inh -21.1%, BAZ2B inh inconclusive, JMJD2A Tudor 5.62µM* and HP1b chromo inh -16.1%.
Cc1cc(C)c(OCC(=O)N(C)CC(=O)Nc2ccc(N3CCOCC3)cc2)c(C)c1 was read as G9a inh inconclusive, Sfp PPTase inh 12.0%, BAZ2B inh -33.7%, JMJD2A Tudor -19.4% and HP1b chromo inh 10.2%.
Screening CC(=O)Nc1n[nH]c(S(=O)(=O)Cc2ccc(Cl)cc2Cl)n1 returned G9a inh 44.7µM*, Sfp PPTase inh -0.4%, BAZ2B inh inconclusive, JMJD2A Tudor 50.1µM* and HP1b chromo inh -3.5%.
For CSc1nc(O)c(C(c2cccc([N+](=O)[O-])c2)c2c(O)nc(SC)[nH]c2=O)c(=O)[nH]1 the results were G9a inh 28.2µM*, Sfp PPTase inh -6.2%, BAZ2B inh inconclusive, JMJD2A Tudor -14.5% and HP1b chromo inh 37.1%.
Screening c1ccc(N2CCN(c3ccccc3)C2c2ccncc2)cc1 returned G9a inh inconclusive, Sfp PPTase inh 79.4µM*, BAZ2B inh inconclusive, JMJD2A Tudor inconclusive and HP1b chromo inh 7.4%.
For CCOC(=O)c1ccc(NC(=O)CSc2nc3ccccc3c(=O)n2CCNC(C)=O)cc1 the results were G9a inh -0.2%[59 µM], BAZ2B inh -0.4%, JMJD2A Tudor -19.0% and HP1b chromo inh 29.3%.
Cc1ccc(NC(=O)CC2S/C(=N/N=C3/NC(=O)CS3)NC2=O)cc1 (stereo not drawn) was read as G9a inh inconclusive, Sfp PPTase inh 3.9%, BAZ2B inh 56.2µM*, JMJD2A Tudor inconclusive and HP1b chromo inh 44.1%.
Screening Cc1cc(C(=O)N2CCN(S(=O)(=O)c3ccccc3C#N)CC2)c(C)o1 returned G9a inh 15.0%[2.33 µM], BAZ2B inh -3.8%, JMJD2A Tudor -18.5% and HP1b chromo inh 10.9%.
O=C(COc1ccccc1)NCc1ccccc1 was read as G9a inh 33.9%, Sfp PPTase inh 12.7%, BAZ2B inh 7.7%, JMJD2A Tudor 0.6% and HP1b chromo inh 21.3%.
`O=C1c2cccc(NCCNCCO)c2C(=O)c2cccc(NCCNCCO)c21` gave JMJD2A Tudor 35.5µM* and HP1b chromo inh inconclusive.
O=[N+]([O-])c1ccc(CN2CCC(Cc3ccccc3)CC2)cc1 was read as G9a inh inconclusive, Sfp PPTase inh -20.1%, BAZ2B inh 50.1µM*, JMJD2A Tudor 28.2µM* and HP1b chromo inh inconclusive.
Screening COc1cc(OC)c(OC)cc1/C=C1/Cc2ccccc2C1=O returned G9a inh -8.8%[2.33 µM], Sfp PPTase inh 11.3%, BAZ2B inh 3.7%, JMJD2A Tudor -21.8% and HP1b chromo inh 81.8%.
Screening CN(CC(=O)Nc1ccccc1Cl)S(=O)(=O)c1ccc(C(=O)N2CCOCC2)s1 returned G9a inh -0.4%[12.7 µM], BAZ2B inh -7.9%, JMJD2A Tudor -2.6% and HP1b chromo inh 36.4%.
For O=C(O)CCCNS(=O)(=O)c1ccc(NCc2ccccc2)c(C(=O)O)c1 the results were G9a inh 22.4µM*, Sfp PPTase inh -4.8%, BAZ2B inh -36.2%, JMJD2A Tudor -9.0% and HP1b chromo inh 40.0%.
S=C(NCCCn1ccnc1)Nc1ccc(Cl)cc1Cl was read as G9a inh -45.1%, Sfp PPTase inh 10.4%, BAZ2B inh 50.1µM*, JMJD2A Tudor -11.7% and HP1b chromo inh 23.3%.
`Cc1ccc(-n2c(SCC(=O)Nc3cccc(Cl)c3)nc3n[nH]c(C)c3c2=N)cc1` gave G9a inh 8.0%[59 µM], BAZ2B inh -1.9%, JMJD2A Tudor -12.5% and HP1b chromo inh 48.9%.
For Cc1ccc(NC(=O)CCC(=O)NCCO)cc1 the results were G9a inh 1.2%, Sfp PPTase inh 23.9%, BAZ2B inh 9.2%, JMJD2A Tudor 2.2% and HP1b chromo inh 28.3%.
Cc1ccc(CCC(=O)Nc2ccc(Cl)cc2)o1 was read as G9a inh inconclusive, Sfp PPTase inh 6.9%, BAZ2B inh inconclusive, JMJD2A Tudor -10.4% and HP1b chromo inh 7.4%.
For COC(=O)CC1Oc2ccc(C)cc2NC1=O (stereo not drawn) the results were G9a inh 3.7%, Sfp PPTase inh -4.0%, BAZ2B inh 9.5%, JMJD2A Tudor -13.4% and HP1b chromo inh 38.0%.
Screening CCOC(=O)C1=CN2CCC[C@H]2CC1=O returned JMJD2A Tudor -9.7% and HP1b chromo inh 20.2%.
Cc1cccc(N2CCc3c2nc2ccc(Br)cc2c3N)c1 was read as G9a inh inconclusive, Sfp PPTase inh 12.6µM*, BAZ2B inh -36.4%, JMJD2A Tudor -30.4% and HP1b chromo inh 29.5%.
Cc1ccc2nc(SCC(=O)Nc3c(F)cccc3F)[nH]c2c1 was read as G9a inh -42.4%, Sfp PPTase inh 10.9%, BAZ2B inh -4.0%, JMJD2A Tudor -13.8% and HP1b chromo inh 35.8%.
Screening NS(=O)(=O)c1nn2cc(-c3ccccc3)nc2s1 returned Sfp PPTase inh 6.1%.
For COc1ccc(NC(=O)CCC(=O)N/N=C/c2ccc([N+](=O)[O-])s2)cc1 the results were G9a inh -5.6%[59 µM], Sfp PPTase inh 5.8%, BAZ2B inh inconclusive, JMJD2A Tudor -29.3% and HP1b chromo inh 14.7%.
CCCCC1=CC2=C(c3ccco3)C(=O)C(C)(OC(=O)c3ccc(OC)cc3)C(=O)C2=CN1CCc1c[nH]c2ccccc12 (stereo not drawn) was read as Sfp PPTase inh 7.2%.
CCOC(=O)c1c(NC(=O)OC)sc2c1CCC2 was read as G9a inh -8.8%[59 µM], Sfp PPTase inh 31.6µM*, BAZ2B inh -2.5%, JMJD2A Tudor 12.6% and HP1b chromo inh 14.1%.
For COc1ccc(S(=O)(=O)NCc2ccccn2)c(C)c1C the results were Sfp PPTase inh 1.1%, BAZ2B inh 11.6%, JMJD2A Tudor 9.6% and HP1b chromo inh 24.0%.
